Assay [1] deals with 6-phosphogluconate dehydrogenase, decarboxylating (Homo sapiens) (UniProt P52209). Kind of assay: inhibition of human phosphogluconate dehydrogenase – biochemical, recombinant enzyme, NADPH absorbance, primary screen (AID 1159550). Conditions: recombinant 6PGD, NADPH absorbance 341 nm; at 10 µM; stronger effect = higher value.
Assay [2] relates to Aerobactin synthetase IucA (Klebsiella pneumoniae hvKP1). Description: IucA enzyme inhibition, primary screen, biochemical, Spectrum library (AID 1346200; call rule not given here;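 further: 100% = wells without compound and 0% = wells lacking enzyme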). Conditions: malachite green pyrophosphate, A620, at 8 µM, stronger effect = lower value.
Assay [3] addresses Mitogen-activated protein kinase 7 (Homo sapiens) (UniProt Q13164). Description: Gal4-ERK5 driven luciferase induction – cell-based, HTS, primary screen (AID 1508626;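 active means luciferase signal above three times the same-plate solvent-only control wells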;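 further: luciferase driven by Gal4-ERK5 fusion binding five Gal4 sites before minimal TATA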). Conditions: HeLa Gal4-ERK5 transactivation, 18 h, at 5 µM, stronger effect = higher value.
The target in assay [4] is ATP-dependent translocase ABCB1 (Homo sapiens) (UniProt P08183). Description: P-glycoprotein substrate transport blockade – cell-based (AID 377; in the data active means fluorescence slope change above about 50%). Conditions: MDR1-expressing cells, fluorescent substrate accumulation slope; stronger effect = higher value; concentration not given here.
Assay [5] in a line: compounds altering viability of human ES cells (AID 493140; call rule not given here;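 further: cells exposed to compounds for four days before counting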). Conditions: human embryonic stem cell survival screen; stronger effect = higher value.
A short description of assay [6]: P. berghei load reduction in hepatocytes – cell-based, HepG2, luciferase luminescence, HepG2 viability, primary screen (AID 624349; in the data active means parasite load remaining mostly below about 12%, no sharp cut-off; inactive means mostly above about 10%;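 further: 100% = mean of DMSO negative control wells on the same plate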). The settings on record: P. berghei liver stage in HepG2, luciferase luminescence, concentration not given here; parasite load remaining: stronger effect = lower value; viability: measured here: HepG2 viability without parasites.
Assay [7] concerns Aerobactin synthetase IucA (Klebsiella pneumoniae, hypervirulent). Kind of assay: biochemical IucA inhibition screen of LOPAC library by absorbance (AID 1346212; call rule not given here;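 further: 100% = no compound wells and 0% = no enzyme wells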). The settings on record: IucA enzyme assay, absorbance (OD) readout; stronger effect = lower value;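 tested at 8 µM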.
Assay [8] is described as follows: viability loss with induced miR-34 in A549 – imaging, A549 dox-inducible miR-34, nuclei and caspase counts, primary screen (AID 1347080;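 active means compounds whose cell count with miR-34 switched on is under 0.7 times the count with it off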). Conditions: A549 miR-34 inducible, Hoechst nuclei count, 48 h.
The nature of assay [9]: MELAS cybrid and Rieske KO viability enhancers – cell-based, MELAS cybrids, Rieske KO mouse fibroblasts, CellTiter-Glo, primary screen (AID 1508586;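 active means mean z-score across replicates of 1.96 or higher in either the MELAS or the Rieske mutant cell line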;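 further: z relative to plate mean and SD of compound and empty wells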). Conditions: low glucose. (In general: In ATP-based viability assays light output follows the ATP content of the culture.)
Assay [10] concerns the target NAD(+) hydrolase SARM1 (Homo sapiens) (UniProt Q6SZW1). Kind of assay: blocking NAD cleavage by SARM1 SAM-TIR – cell lysate, NAD-Glo luminescence (AID 1508614;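 active means compound whose remaining NAD level is above about 45 nM, limit read from the data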). The settings on record: SAM-TIR HEK293T lysate NADase, at 1 µM, stronger effect = higher value.
Assay [11] can be described thus: galactose survival enhancers in mitochondrial complex I cybrids – cell-based, galactose medium, ATP luminescence, primary screen (AID 1645843;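 active means z-score of at least 1.8 in each of two replicates, scored against plate mean and spread of sample wells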;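 further: positive z means more ATP and so rescue of galactose-driven cybrid death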). Conditions: complex I mutant cybrid cells, 72 h, stronger effect = higher value.
A short description of assay [12]: growth inhibition of DIPG cells – cell-based, MIPE4.0 library, CellTiter-Glo luminescence, qHTS (AID 1347066; cut-off not given, nearly all actives have AC50 up to about 30 µM;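 further: cells exposed to compound for 48 hours before readout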). Conditions: SU-DIPG-VI viability, CellTiter-Glo ATP luminescence.
Setting [13] is: measured here: relative caspase fold change +Dox/-Dox.
The mark [14] stands for this setting: measured here: total cells with miR-34 induction, stronger effect = lower value.
Setting [15] is: measured here: total cells without miR-34 induction.
The mark [16] stands for this setting: MELAS cybrid survival, CellTiter-Glo 48 h, stronger effect = higher value.
The mark [17] stands for this setting: Rieske KO mouse fibroblast survival, CellTiter-Glo 72 h.

Results on ten compounds are retold here after PubChem BioAssay.

Several values for one entry are separate records, joined by “and”; a condition that tells them apart may be missing. Identical values can stand only once. Records with an inconclusive call do not appear. Activity calls are given as the source filed them.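 How the source made its calls, unless noted: active means at least 20% inhibition of 6-phosphogluconate dehydrogenase activity; inactive means the rest.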

6-phosphogluconate dehydrogenase, decarboxylating (Homo sapiens), sequence (P52209 whole entry, looked up): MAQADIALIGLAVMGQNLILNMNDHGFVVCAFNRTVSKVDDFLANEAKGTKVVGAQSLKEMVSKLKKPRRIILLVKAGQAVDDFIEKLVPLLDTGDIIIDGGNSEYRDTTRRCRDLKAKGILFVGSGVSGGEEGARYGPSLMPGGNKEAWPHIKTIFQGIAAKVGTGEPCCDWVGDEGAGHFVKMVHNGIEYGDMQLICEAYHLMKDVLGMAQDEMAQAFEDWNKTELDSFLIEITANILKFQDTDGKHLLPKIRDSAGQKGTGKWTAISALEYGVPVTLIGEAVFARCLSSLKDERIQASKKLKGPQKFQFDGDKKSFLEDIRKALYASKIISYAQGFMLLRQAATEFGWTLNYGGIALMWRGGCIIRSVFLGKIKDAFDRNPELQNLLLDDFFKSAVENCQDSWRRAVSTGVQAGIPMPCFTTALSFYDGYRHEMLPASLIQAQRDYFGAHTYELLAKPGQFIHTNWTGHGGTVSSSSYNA
NAD(+) hydrolase SARM1 (Homo sapiens), sequence (Q6SZW1 whole entry, looked up): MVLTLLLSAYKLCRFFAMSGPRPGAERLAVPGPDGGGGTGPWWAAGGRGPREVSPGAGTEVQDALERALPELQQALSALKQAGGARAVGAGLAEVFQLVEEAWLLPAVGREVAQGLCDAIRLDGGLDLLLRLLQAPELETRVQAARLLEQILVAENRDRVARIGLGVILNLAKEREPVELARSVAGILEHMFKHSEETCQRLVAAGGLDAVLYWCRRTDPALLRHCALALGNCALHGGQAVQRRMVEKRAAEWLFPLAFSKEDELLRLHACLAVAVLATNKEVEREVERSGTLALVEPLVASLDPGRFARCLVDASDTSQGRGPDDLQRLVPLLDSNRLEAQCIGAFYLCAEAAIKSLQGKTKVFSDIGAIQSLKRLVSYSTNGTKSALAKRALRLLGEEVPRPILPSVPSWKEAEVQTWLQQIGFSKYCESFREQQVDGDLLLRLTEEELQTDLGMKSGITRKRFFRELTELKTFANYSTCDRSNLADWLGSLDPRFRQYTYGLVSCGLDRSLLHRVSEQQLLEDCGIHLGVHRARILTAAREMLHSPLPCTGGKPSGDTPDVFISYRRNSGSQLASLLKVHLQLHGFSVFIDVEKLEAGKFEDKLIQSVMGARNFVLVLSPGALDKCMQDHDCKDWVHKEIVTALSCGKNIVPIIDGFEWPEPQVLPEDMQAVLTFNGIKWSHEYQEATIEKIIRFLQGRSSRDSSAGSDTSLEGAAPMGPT
Mitogen-activated protein kinase 7 (Homo sapiens), sequence (Q13164 whole entry, looked up, the tested form may be a part): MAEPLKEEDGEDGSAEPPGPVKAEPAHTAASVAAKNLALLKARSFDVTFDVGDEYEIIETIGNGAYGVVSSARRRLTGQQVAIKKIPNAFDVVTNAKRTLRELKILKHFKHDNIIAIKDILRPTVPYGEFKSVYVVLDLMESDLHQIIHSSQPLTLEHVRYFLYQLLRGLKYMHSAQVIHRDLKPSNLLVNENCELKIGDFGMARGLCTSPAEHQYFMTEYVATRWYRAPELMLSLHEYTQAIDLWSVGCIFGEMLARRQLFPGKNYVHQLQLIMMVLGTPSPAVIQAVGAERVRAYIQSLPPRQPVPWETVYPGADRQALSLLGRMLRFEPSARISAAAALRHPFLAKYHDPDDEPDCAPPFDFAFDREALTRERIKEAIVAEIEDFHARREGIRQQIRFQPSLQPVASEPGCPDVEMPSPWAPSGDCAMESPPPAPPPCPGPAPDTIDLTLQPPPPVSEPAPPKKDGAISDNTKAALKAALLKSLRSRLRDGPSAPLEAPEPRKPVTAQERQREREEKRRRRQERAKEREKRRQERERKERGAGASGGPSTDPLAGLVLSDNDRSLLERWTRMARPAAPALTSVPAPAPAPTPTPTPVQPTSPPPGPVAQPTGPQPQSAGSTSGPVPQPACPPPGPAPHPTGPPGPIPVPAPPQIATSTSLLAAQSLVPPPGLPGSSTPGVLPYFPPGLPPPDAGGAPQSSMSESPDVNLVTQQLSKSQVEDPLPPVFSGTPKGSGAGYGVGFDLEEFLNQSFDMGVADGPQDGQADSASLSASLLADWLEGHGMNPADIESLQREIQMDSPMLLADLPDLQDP
ATP-dependent translocase ABCB1 (Homo sapiens), sequence (P08183 whole entry, looked up): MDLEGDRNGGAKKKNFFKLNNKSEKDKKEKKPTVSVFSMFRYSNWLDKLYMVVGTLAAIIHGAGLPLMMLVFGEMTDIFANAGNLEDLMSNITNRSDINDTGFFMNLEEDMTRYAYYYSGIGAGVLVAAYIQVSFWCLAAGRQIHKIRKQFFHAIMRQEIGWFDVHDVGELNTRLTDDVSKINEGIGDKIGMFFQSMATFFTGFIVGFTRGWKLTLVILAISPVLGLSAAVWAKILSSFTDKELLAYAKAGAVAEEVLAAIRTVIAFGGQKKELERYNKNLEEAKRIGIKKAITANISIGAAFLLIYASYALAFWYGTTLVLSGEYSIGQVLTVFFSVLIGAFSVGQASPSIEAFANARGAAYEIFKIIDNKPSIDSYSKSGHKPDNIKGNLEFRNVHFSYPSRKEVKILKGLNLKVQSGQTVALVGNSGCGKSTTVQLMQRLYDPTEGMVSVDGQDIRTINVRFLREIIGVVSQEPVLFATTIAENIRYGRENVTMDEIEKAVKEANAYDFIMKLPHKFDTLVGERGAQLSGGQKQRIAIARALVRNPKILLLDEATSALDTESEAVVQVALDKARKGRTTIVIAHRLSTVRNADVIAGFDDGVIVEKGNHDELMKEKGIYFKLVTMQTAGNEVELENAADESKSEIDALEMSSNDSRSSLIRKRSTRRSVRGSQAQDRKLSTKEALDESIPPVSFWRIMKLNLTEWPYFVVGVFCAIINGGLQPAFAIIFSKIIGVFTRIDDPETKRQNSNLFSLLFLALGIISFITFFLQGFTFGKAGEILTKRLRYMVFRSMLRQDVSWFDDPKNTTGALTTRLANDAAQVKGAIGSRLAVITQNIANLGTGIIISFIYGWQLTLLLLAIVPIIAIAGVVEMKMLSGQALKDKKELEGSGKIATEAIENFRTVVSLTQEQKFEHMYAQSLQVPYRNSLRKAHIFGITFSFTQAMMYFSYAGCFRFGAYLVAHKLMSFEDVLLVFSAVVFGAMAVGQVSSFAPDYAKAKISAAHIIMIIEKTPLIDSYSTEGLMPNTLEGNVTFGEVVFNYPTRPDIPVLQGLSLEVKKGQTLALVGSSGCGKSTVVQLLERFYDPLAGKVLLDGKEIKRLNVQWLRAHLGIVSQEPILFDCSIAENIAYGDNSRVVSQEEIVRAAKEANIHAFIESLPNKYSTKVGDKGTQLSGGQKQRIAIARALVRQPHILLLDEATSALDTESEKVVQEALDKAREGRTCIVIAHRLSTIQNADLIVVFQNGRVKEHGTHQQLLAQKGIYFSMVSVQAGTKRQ

In general, inhibition refers to the drop in the measured response relative to a control, in per cent. On to `CCCN(CCC)c1c([N+](=O)[O-])cc(C(F)(F)F)cc1[N+](=O)[O-]`, for which the inhibition in [1] was -18.5% (inactive). Moreover, in assay [2], the activity remaining was 95.7% (inactive). The luciferase signal in [3] is 72 AU (inactive).

A word on the viability: it is a read-out of living cells in per cent, often relative to untreated cells. What is called remaining activity is the signal under treatment as a percentage of the control signal. In the case of `Oc1ccc2c3c1O[C@H]1[C@@H](O)CC[C@@]4(O)[C@@H](C2)N(CC2CCC2)CC[C@]314`, the fluorescence slope change in [4] was 211% (active). Also, the survival in [5] was 24.5 (inactive). The parasite load remaining in assay [6] is 32.6% (inactive) and 106% (inactive) and 79.1% (inactive). The viability in [6] was 52.8% and 85.6% and 172%. Moreover, the inhibition in [1] is -20.2% (inactive). Moreover, the remaining activity in assay [7] is 118% (inactive). For the same compound, the fold change in assay [8] (stronger effect = lower value) was 0.924 (inactive) and 0.934 (inactive); in [8] (setting [13]), 1.19 and 1.05. Besides, the cell count is 9080 and 10200 in assay [8] (setting [14]); 9820 and 11000 in [8] (setting [15]). Further, the z-score in assay [9] (setting [16]) is 0.883 (inactive) and 0.331 (inactive); in assay [9] (setting [17]), 0.202 and -0.251; in assay [11], 0.78 (inactive). In addition, the remaining NAD in assay [10] was 10 nM (inactive). In addition, in [3], the luciferase signal was 52 AU (inactive).

With `COc1ccc(C(=O)O[C@H]2CC[C@@]3(C)[C@@H]4CC[C@H]5[C@]6(O)C[C@H](O)[C@@]7(O)[C@@H](CN8C[C@@H](C)CC[C@H]8[C@@]7(C)O)[C@]6(O)C[C@@]53O[C@]24O)cc1OC`, the inhibition in assay [1] was 9.47% (inactive). In addition, the fold change was 0.935 (inactive) in assay [8] (stronger effect = lower value) and 1.54 in [8] (setting [13]). Further, the cell count in [8] (setting [14]) came out at 6050; in assay [8] (setting [15]), 6480.

As for `N#Cc1c(Cl)cccc1Cl`, the inhibition in [1] is -5.35% (inactive). Moreover, the activity remaining in [2] is 93.8% (inactive). Besides, the luciferase signal in assay [3] is 52 AU (inactive).

For the compound `OCC(O)Cc1ccc2c(c1)OCO2` (stereo unspecified), the inhibition in [1] is 11.1% (inactive). For the same compound, in assay [2], the activity remaining is 123% (inactive). Besides, the luciferase signal in assay [3] is 16 AU (inactive).

`C[C@@H]1C(=O)O[C@H]2[C@H]1CC[C@@]1(C)C=CC(=O)[C@@]3(C)O[C@@]213`: the inhibition in [1] was -5.96% (inactive). The activity remaining in [2] is 112% (inactive). Also, the luciferase signal in assay [3] is 108 AU (inactive).

The term AC50 denotes the midpoint of the concentration-response curve, whichever way the signal moves. For `CCCCCC[C@H]1C(=O)O[C@H](C)[C@H](NC(=O)c2cccc(NC=O)c2O)C(=O)O[C@@H](C)[C@@H]1OC(=O)CC(C)C`, the inhibition in assay [1] is 3.85% (inactive). The AC50 in assay [12] was 1320 nM (active).

For the compound `C#C[C@]1(O)CC[C@H]2[C@@H]3CCC4=CC(=O)CC[C@]4(C)[C@H]3CC[C@@]21C`, the parasite load remaining in [6] was 27.4% (inactive) and 14.2% (inactive). Besides, the viability in assay [6] is 48.6% and 66.5%. In addition, the inhibition in assay [1] is 7.17% (inactive). For the same compound, the fold change in assay [8] (stronger effect = lower value) is 0.927 (inactive) and 0.887 (inactive); in assay [8] (setting [13]), 1.32 and 1.63. Further, the cell count in assay [8] (setting [14]) is 8580 and 9180; in assay [8] (setting [15]) it was 9250 and 10300. Further, the z-score is -0.171 (inactive) and 0.217 (inactive) in assay [9] (setting [16]); -0.0237 and 0.861 in assay [9] (setting [17]); 0.355 (inactive) in assay [11]. The remaining NAD in assay [10] was 10 nM (inactive). Besides, in assay [3], the luciferase signal is 68 AU (inactive).

On to `CCC(=O)O[C@H]1CC[C@H]2[C@@H]3CCC4=CC(=O)CC[C@]4(C)[C@H]3CC[C@]12C`, for which the survival in assay [5] is 13.8 (inactive). Also, in assay [6], the parasite load remaining is 71.3% (inactive) and 54% (inactive). In addition, the viability in [6] was 94.2% and 78.8%. In addition, the inhibition in [1] was 16.6% (inactive). Further, the fold change is 0.875 (inactive) in [8] (stronger effect = lower value) and 1.34 in assay [8] (setting [13]). The values for the cell count in [8] (setting [14]) and in assay [8] (setting [15]) were 8190 and 9360, respectively. Also, the z-score in [9] (setting [16]) is -0.581 (inactive); in assay [9] (setting [17]), -0.301. The remaining NAD in assay [10] is 10 nM (inactive). Further, the luciferase signal in assay [3] was 32 AU (inactive).

As to `CNNC`, the inhibition in assay [1] was -3.38% (inactive). The activity remaining in [2] is 86.5% (inactive). Besides, the luciferase signal in assay [3] was 32 AU (inactive).
